# PubChem BioAssay (EPA / NIEHS)
# Several values for one entry are separate records, joined by “and”; a condition that tells them apart may be missing. Identical values can stand only once. Inconclusive results are not listed. More than one record can exist for a structure, and the calls need not agree. Activity calls are given as the source filed them. How the source made its calls: active means hit-call score of the fitted dose curve at least 0.9, where 1 is the maximum; inconclusive means response in the unintended direction; inactive means score below 0.9.
# How the values were obtained:
# [1] = molecular target: Estrogen receptor (Homo sapiens) (UniProt P03372); test: OT_ER_ERaERa_1440: Odyssey Thera (OT) 24-hour HEK293T Protein-Complementation Assay for Estrogen Receptor-alpha/-alpha Homodimer (AID 2283349);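 further: hits raise fluorescence above DMSO for agonists and antagonists alike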
# Chain of Estrogen receptor (Homo sapiens) (P03372 whole entry, looked up, the tested form may be a part): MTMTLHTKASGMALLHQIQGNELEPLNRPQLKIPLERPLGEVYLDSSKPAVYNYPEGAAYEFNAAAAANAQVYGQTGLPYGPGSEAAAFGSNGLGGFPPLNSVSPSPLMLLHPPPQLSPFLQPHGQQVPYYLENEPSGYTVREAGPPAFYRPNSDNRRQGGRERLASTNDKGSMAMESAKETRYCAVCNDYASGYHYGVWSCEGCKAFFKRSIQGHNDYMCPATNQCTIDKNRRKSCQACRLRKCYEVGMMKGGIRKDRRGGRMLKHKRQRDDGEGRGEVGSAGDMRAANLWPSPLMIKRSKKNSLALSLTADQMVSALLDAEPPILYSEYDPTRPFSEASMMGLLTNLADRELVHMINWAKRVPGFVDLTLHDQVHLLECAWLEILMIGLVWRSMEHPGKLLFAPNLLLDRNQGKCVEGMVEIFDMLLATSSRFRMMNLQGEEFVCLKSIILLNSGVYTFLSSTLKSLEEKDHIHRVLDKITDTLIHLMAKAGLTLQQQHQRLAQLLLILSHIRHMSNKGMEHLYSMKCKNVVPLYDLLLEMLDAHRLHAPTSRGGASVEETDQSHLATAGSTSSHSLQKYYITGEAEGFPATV
# How it was run: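 Cells (HEK293T) carrying the fragment-tagged ERα LBD (aa 310-547) pair are treated with chemical for 24 hours. Nuclear and/or cytoplasmic fluorescence is then quantified on a laser scanning cytometer. Activity is scored as signal gain against DMSO.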
# [2] = molecular target: Bile acid receptor (Homo sapiens) (UniProt Q96RI1); test: NVS_NR_hFXR_Antagonist: NovaScreen (NVS) Nuclear Receptor Binding Assay for human Farnesoid X Receptor Antagonism (FXR) (AID 2283350)
# How it was run: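 Antagonist-format time-resolved FRET binding assay with extracted human receptor protein, read 1 hour after compound addition. Compounds first screened at 25 uM in duplicate, then actives tested in concentration series, with loss of signal relative to DMSO.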
# [3] = molecular target: T1, Estrogen receptor (Homo sapiens) + Estrogen receptor beta (Homo sapiens) (UniProt P03372+Q92731); test: OT_ER_ERaERb_1440: Odyssey Thera (OT) 24-hour HEK293T Protein-Complementation Assay for Estrogen Receptor-alpha/-beta Homodimer (AID 2283356);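 further: heteromer of ER alpha and ER beta binding domains; hits raise reporter fluorescence and both agonists and antagonists give an increase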
# T1 sequence (P03372 whole entry, looked up, the tested form may be a part): as above
# T1 sequence (Q92731 whole entry, looked up, the tested form may be a part): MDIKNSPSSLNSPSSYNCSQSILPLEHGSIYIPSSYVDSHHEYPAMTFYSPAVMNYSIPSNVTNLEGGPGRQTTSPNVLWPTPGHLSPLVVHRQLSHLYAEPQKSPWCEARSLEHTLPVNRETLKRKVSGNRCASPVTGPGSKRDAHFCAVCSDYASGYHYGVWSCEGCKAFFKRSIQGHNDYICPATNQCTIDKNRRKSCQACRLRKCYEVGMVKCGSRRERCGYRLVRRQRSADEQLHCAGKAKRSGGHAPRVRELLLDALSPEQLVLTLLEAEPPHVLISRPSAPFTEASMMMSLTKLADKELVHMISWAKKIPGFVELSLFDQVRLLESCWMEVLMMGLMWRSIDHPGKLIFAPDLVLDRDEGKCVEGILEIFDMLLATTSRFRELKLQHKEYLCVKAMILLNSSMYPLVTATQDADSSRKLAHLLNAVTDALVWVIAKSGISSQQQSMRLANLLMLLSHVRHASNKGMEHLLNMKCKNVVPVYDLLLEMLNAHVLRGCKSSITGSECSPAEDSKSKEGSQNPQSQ
# How it was run: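 24 h exposure; HEK293T PCA cells with ERα/ERβ LBD fragments; signal rise in nuclear or whole-cell fluorescence over vehicle.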
# [4] = molecular target: Estrogen receptor beta (Homo sapiens) (UniProt Q92731); test: OT_ER_ERbERb_0480: Odyssey Thera (OT) 8-hour HEK293T Protein-Complementation Assay for Estrogen Receptor-beta/-beta Homodimer (AID 2283357);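 further: active means signal gain over DMSO baseline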
# Chain of Estrogen receptor beta (Homo sapiens) (Q92731 whole entry, looked up, the tested form may be a part): as above
# How it was run: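 Homodimerization of ER-beta LBD measured by protein-fragment complementation in HEK293T; 8 h dosing; fixed, Draq5 counterstain; fluorescence intensity gain over DMSO baseline, positive fitting direction; laser scanning cytometry.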
# [5] = molecular target: human Adenosine Transporter (Adot), SLC29A1 (gene 2030) (UniProt Q99808); test: NVS_TR_hAdoT: NovaScreen (NVS) Transporter Assay for human Adenosine Transporter (Adot) (AID 2283368)
# How it was run: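 Binding displacement on U937 extracted protein, read 1 h post-dose by filtration and scintillation counting. Primary duplicate test at 25 uM, then singleton concentration series with 50 uM top; DMSO baseline.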
# [6] = molecular target: rat Mineralocorticoid Receptor (MR), Nr3c2 (gene 25672) (UniProt P22199); test: NVS_NR_rMR: NovaScreen (NVS) Nuclear Receptor Binding Assay for rat Mineralocorticoid Receptor (MR) (AID 2283355)
# Chain of rat Mineralocorticoid Receptor (MR), Nr3c2 (gene 25672) (P22199 whole entry, looked up): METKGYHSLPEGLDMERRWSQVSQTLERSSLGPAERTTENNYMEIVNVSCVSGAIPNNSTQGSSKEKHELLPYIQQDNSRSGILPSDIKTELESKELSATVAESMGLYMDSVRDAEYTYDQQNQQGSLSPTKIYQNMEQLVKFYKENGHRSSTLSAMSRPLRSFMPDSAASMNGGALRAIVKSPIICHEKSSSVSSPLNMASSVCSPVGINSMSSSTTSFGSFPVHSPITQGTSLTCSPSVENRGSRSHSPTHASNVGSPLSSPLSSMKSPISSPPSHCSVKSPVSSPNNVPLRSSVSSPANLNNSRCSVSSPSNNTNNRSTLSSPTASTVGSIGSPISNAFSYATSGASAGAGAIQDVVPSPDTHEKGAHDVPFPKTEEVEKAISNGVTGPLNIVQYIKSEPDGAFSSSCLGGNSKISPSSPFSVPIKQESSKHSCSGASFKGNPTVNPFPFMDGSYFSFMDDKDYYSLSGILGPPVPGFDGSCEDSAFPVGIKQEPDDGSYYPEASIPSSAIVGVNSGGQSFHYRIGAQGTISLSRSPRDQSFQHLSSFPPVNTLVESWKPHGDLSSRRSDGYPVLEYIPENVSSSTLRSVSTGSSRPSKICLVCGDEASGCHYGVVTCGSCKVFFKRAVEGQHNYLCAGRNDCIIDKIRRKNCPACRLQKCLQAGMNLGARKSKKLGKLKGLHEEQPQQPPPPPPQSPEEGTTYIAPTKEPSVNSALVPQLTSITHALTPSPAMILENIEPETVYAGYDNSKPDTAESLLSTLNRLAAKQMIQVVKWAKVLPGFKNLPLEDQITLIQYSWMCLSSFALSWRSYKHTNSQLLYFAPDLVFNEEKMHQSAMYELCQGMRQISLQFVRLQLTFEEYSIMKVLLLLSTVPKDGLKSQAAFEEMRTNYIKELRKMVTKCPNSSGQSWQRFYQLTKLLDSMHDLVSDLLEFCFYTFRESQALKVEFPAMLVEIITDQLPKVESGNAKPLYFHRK
# How it was run: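 Radioligand displacement, scintillation readout; tissue source adrenalectomized rat brain supernatant. Read 24 h post-dose. Screened in duplicate at 25 uM, DMSO negative control, controls on every plate; actives re-run in concentration series.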
# [7] = molecular target: human Peroxisome Proliferator-activated Receptor alpha (PPARa), PPARA (gene 5465) (UniProt Q07869); test: NVS_NR_hPPARa: NovaScreen (NVS) Nuclear Receptor Binding Assay for human Peroxisome Proliferator-activated Receptor alpha (PPARa) (AID 2283359);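 further: activity means loss of TR-FRET signal versus DMSO baseline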
# How it was run: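 TR-FRET signal measured at 1 h post-dosing; loss-of-signal versus DMSO negative control taken as activity. Extracted gene-protein, cell-free format. Initial single-point duplicates at 25 uM, then concentration-response retests.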
# [8] = molecular target: Glucocorticoid receptor (Homo sapiens) (UniProt P04150); test: NVS_NR_hGR: NovaScreen (NVS) Nuclear Receptor Binding Assay for human Glucocorticoid Receptor (GR) (AID 2283363);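 on AC50: activity is loss of specific radioligand binding signal relative to DMSO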
# Chain of Glucocorticoid receptor (Homo sapiens) (P04150 whole entry, looked up): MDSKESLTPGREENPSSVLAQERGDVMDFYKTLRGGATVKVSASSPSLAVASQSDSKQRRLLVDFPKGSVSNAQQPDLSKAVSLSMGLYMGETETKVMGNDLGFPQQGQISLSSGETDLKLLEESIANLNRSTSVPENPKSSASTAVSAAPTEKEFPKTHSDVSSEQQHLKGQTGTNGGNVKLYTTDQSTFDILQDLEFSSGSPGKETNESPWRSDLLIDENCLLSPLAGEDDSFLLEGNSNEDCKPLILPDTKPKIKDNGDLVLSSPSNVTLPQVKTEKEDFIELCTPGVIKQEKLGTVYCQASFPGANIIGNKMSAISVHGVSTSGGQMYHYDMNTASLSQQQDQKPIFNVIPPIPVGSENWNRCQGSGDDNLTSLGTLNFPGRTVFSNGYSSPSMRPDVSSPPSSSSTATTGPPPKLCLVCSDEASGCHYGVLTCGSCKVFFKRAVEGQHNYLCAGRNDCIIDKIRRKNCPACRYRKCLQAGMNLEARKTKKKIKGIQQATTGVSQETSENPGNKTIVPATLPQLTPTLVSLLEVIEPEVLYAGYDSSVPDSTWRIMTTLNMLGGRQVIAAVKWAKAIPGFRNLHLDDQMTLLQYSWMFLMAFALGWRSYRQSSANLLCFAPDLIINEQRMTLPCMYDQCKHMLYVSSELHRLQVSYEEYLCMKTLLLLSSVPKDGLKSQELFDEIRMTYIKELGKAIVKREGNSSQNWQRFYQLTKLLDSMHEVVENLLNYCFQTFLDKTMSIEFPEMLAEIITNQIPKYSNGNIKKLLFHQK
# How it was run: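 Filter scintillation readout of tritiated/iodinated radioligand displaced by test chemical; cell-free extracted protein; 16 h. DMSO = negative control/baseline. Duplicate single-point 25 uM screen, then concentration-response on actives.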
# [9] = molecular target: Nuclear receptor subfamily 1 group I member 2 (Homo sapiens) (UniProt O75469); test: NVS_NR_hPXR: NovaScreen (NVS) Nuclear Receptor Binding Assay for human Pregnane X Receptor (PXR) (AID 2283365);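 further: a drop in FRET signal versus DMSO baseline means the compound binds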
# Chain of Nuclear receptor subfamily 1 group I member 2 (Homo sapiens) (O75469 whole entry, looked up): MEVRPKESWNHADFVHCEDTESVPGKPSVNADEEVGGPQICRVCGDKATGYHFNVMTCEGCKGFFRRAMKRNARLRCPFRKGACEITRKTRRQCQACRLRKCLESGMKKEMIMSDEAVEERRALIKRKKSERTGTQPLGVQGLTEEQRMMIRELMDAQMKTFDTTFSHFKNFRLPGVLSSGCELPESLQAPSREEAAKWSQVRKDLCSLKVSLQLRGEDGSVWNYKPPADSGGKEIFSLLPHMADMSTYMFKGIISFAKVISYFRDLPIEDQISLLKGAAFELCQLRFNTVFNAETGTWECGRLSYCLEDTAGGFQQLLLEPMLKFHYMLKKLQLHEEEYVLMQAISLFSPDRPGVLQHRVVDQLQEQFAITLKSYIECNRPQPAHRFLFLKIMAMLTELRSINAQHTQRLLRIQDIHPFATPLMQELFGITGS
# How it was run: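 Read-out: TR-FRET, human PXR, 2 h post-dosing, cell-free. Loss of signal vs DMSO taken as binding activity; 25 uM primary, concentration series secondary.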
# [10] = molecular target: Retinoic acid receptor alpha (Homo sapiens) (UniProt P10276); test: NVS_NR_hRAR_Antagonist: NovaScreen (NVS) Nuclear Receptor Binding Assay for human Retinoic Acid Alpha Receptor Antagonism (RAR) (AID 2283358)
# Chain of Retinoic acid receptor alpha (Homo sapiens) (P10276 whole entry, looked up): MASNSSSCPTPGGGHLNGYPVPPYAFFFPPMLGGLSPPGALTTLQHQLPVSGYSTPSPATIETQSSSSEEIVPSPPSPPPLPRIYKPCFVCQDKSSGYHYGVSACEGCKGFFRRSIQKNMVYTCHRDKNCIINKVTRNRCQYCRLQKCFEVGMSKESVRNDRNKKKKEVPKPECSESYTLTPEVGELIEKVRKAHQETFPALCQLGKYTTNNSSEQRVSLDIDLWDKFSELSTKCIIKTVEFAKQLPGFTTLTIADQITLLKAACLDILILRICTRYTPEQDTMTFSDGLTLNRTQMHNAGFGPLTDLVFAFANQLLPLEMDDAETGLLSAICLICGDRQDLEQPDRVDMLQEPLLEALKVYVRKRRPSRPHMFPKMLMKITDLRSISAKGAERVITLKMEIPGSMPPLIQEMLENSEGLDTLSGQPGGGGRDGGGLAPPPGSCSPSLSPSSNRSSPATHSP
# How it was run: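 Read-out: time-resolved FRET binding signal, 2 h post-dose, cell-free extracted protein. Antagonism scored as signal loss versus DMSO negative control. Primary single-concentration screen at 25 uM in duplicate; concentration series for actives.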
# [11] = molecular target: PGR (gene 5241) (UniProt P06401); test: NVS_NR_hPR: NovaScreen (NVS) Nuclear Receptor Binding Assay for human Progestron Receptor (PR) (AID 2283360);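 further: active means loss of bound radioligand signal versus DMSO baseline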
# Chain of PGR (gene 5241) (P06401 whole entry, looked up): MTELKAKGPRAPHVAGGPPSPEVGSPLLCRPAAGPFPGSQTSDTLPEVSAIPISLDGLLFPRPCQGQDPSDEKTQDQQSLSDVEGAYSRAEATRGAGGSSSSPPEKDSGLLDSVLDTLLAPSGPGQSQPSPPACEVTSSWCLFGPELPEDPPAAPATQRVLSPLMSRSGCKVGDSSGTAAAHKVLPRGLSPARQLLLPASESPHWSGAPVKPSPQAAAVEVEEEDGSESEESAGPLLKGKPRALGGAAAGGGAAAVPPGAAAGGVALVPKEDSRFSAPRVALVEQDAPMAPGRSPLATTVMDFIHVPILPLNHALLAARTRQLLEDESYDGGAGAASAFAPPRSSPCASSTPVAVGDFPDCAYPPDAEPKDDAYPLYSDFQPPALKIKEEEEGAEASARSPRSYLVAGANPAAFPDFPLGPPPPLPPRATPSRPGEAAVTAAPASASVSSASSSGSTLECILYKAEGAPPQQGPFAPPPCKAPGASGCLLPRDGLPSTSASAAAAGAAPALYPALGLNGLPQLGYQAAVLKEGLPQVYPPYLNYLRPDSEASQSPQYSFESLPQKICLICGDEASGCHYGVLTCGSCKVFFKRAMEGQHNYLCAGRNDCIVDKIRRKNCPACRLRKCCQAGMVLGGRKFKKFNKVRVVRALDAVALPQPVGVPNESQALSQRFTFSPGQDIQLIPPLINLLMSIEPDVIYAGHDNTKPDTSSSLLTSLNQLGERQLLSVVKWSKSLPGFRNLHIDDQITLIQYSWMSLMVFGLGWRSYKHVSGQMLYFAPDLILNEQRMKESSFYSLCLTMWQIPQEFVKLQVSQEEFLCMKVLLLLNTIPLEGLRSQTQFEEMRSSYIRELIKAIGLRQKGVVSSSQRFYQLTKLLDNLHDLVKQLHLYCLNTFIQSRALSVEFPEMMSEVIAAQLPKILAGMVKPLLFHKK
# How it was run: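 Radioligand competition binding on receptor extracted from T47D cells, read by scintillation counting 18 h after dosing. Loss of signal versus DMSO; primary screen in duplicate at 25 uM, actives followed in concentration series.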
# [12] = molecular target: Androgen Receptor/SRC-1 Co-activator, AR (gene 367) (UniProt P10275); test: OT_AR_ARSRC1_0960: Odyssey Thera (OT) 16-hour HEK293T Protein-Complementation Assay for Androgen Receptor/SRC-1 Co-activator (AID 2283353);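 further: actives raise the signal above DMSO so potency reflects increased AR and SRC-1 complex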
# How it was run: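 Endpoint is gain-of-signal N/C fluorescence ratio in the 488 nm channel versus DMSO, from at least 400 cells per image, measured 16 h post-dosing. Cells: HEK293T stably carrying split-Venus AR/SRC-1 complementation constructs.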
# [13] = molecular target: Retinoic acid receptor alpha (Homo sapiens) (UniProt P10276); test: NVS_NR_hRARa_Agonist: NovaScreen (NVS) Nuclear Receptor Binding Assay for human Retinoic Acid Alpha Receptor Agonism (RAR) (AID 2283361)
# How it was run: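 TR-FRET signal, 2 h post-dosing; cell-free extracted protein; DMSO = baseline, positive fitting direction; 25 uM single-point duplicate, then concentration series for actives.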
# [14] = molecular target: Estrogen receptor (Homo sapiens) (UniProt P03372); test: OT_ER_ERaERa_0480: Odyssey Thera (OT) 8-hour HEK293T Protein-Complementation Assay for Estrogen Receptor-alpha/-alpha Homodimer (AID 2283351);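 further: rise in fluorescence from reassembled reporter fragments on ERα LBD homodimer in nucleus or whole cell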
# How it was run: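 HEK293T cells stably expressing a PCA pair of ER alpha LBD (residues 310-547) were dosed for 8 hours. The gain in fluorescence intensity, nuclear for agonists and whole-cell for antagonists, was measured by laser scanning cytometry against DMSO vehicle.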
# [15] = molecular target: T1, Estrogen receptor (Homo sapiens) + Estrogen receptor beta (Homo sapiens); test: OT_ER_ERaERb_0480: Odyssey Thera (OT) 8-hour HEK293T Protein-Complementation Assay for Estrogen Receptor-alpha/-beta Heterodimer (AID 2283352)
# How it was run: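 Human HEK293T cells were treated for 8 hours and receptor heterodimerisation was detected through reconstitution of a fluorescent reporter split between ER-alpha and ER-beta ligand-binding domains. Activity was analysed as gain of signal against DMSO.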
structure (smiles),measurement,setting,value
O=c1[nH]sc2ccccc12,outcome,[1],inactive
same,outcome,[2],inactive
same,outcome,[3],inactive
same,outcome,[4],inactive
same,AC50,[5],17.2 µM (active)
C[C@]12CC[C@@H]3c4ccc(O)cc4CC[C@H]3[C@@H]1CC[C@H]2O,AC50,[6],0.135 µM (active)
same,outcome,[7],inactive
same,AC50,[8],374 nM (active) and 448 nM (active) and 261 nM (active)
same,outcome,[8],inactive
same,outcome,[9],inactive
Oc1ccccc1,outcome,[9],inactive
CCCCCCCCCCCC[N+](C)(C)C,outcome,[4],inactive
same,outcome,[5],inactive
O=C(O)Cc1cc(I)c(Oc2ccc(O)c(I)c2)c(I)c1,AC50,[2],40.3 µM (active)
same,outcome,[6],inactive
same,outcome,[4],inactive
same,outcome,[10],inactive
same,AC50,[7],46.3 µM (active)
same,AC50,[11],6.44 µM (active)
same,AC50,[8],561 nM (active) [middle of 4 runs]
same,outcome,[9],inactive
NC(=O)c1nc(-c2cccc(-c3cc(F)ccc3OCC(F)(F)C(F)(F)F)c2)n[nH]1,outcome,[1],inactive
same,AC50,[12],50 µM (active)
same,outcome,[3],inactive
same,outcome,[9],inactive
CC[C@@H]1C[C@H](N(Cc2cc(C(F)(F)F)cc(C(F)(F)F)c2)C(C)=O)c2cc(C(F)(F)F)ccc2N1C(=O)OC(C)C,outcome,[1],inactive
same,outcome,[3],inactive
same,outcome,[4],inactive
same,outcome,[11],inactive
same,outcome,[13],inactive
same,outcome,[8],inactive
OCCO,outcome,[1],inactive
same,outcome,[14],inactive
same,outcome,[12],inactive
c1ccc2ccccc2c1,outcome,[1],inactive
same,outcome,[13],inactive
CO[C@H]1/C=C/O[C@@]2(C)Oc3c(C)c(O)c4c(O)c(c(/C=N/N5CCN(C)CC5)c(O)c4c3C2=O)NC(=O)/C(C)=C\C=C\[C@H](C)[C@H](O)[C@@H](C)[C@@H](O)[C@@H](C)[C@H](OC(C)=O)[C@@H]1C,outcome,[4],inactive
CCCCCCCCCC(=O)O,outcome,[12],inactive
same,outcome,[7],inactive
Cc1cccc2ccccc12,outcome,[1],inactive
CN(C[C@@H](CC[N+]12CCC(C3CCCCC3)(CC1)CC2)c1ccc(Cl)c(Cl)c1)C(=O)c1cc(C(F)(F)F)cc(C(F)(F)F)c1,outcome,[1],inactive
same,AC50,[12],21.3 µM (active)
same,outcome,[11],inactive
same,AC50,[8],6.49 µM (active)
same,AC50,[9],25 µM (active)
O=C(O)c1ccccc1-n1cc(C(=O)O)c(=O)c2cc(Nc3c(F)cc(F)cc3Cl)c(Cl)cc21,outcome,[1],inactive
same,outcome,[15],inactive
same,outcome,[6],inactive
same,outcome,[3],inactive
same,AC50,[8],25 µM (active)
CCCCCCCCOc1ccc(C(=O)c2ccccc2)c(O)c1,outcome,[1],inactive
same,outcome,[7],inactive
c1ccc2n[nH]nc2c1,outcome,[4],inactive
Cc1ccc2oc(CN(Cc3ccccc3)C(=O)Nc3c(F)cc(F)cc3F)c(-c3ccc(Cl)cc3)c2c1,outcome,[1],inactive
same,outcome,[14],inactive
same,outcome,[15],inactive
same,outcome,[3],inactive
same,outcome,[4],inactive
same,AC50,[5],1.1 µM (active)
O=C1c2ccccc2C(=O)N1CCc1noc(-c2ccc(CN3CCCCCC3)s2)n1,outcome,[1],inactive
same,AC50,[5],21.1 µM (active)
CCO[Si](CCCNC(N)=O)(OCC)OCC,outcome,[1],inactive
same,outcome,[2],inactive
same,outcome,[15],inactive
same,outcome,[3],inactive
same,outcome,[4],inactive
same,outcome,[13],inactive
CC(C)(O)c1ccc(CNC(=O)c2cccnc2Oc2ccc3nonc3c2)cc1,outcome,[1],inactive
same,outcome,[3],inactive
same,outcome,[4],inactive
same,outcome,[11],inactive
same,outcome,[8],inactive
O=C1O[C@H]([C@@H](O)CO)C(O)=C1O,outcome,[4],inactive
CCCCOC(=O)CC(CC(=O)OCCCC)(OC(C)=O)C(=O)OCCCC,outcome,[4],inactive
CCCCCCCC[Si](OCC)(OCC)OCC,outcome,[4],inactive
same,outcome,[9],inactive
O=C(O)c1ccccc1C(=O)OCc1ccccc1,outcome,[1],inactive
same,outcome,[2],inactive
same,outcome,[12],inactive
same,outcome,[7],inactive
Cc1occc1C(=O)Nc1ccc(C(=O)N2CCC(F)(F)/C(=C\C(=O)N3CCC(N4CCCCC4)CC3)c3ccccc32)cc1,outcome,[1],inactive
same,AC50,[15],26.9 µM (active)
same,AC50,[12],32.3 µM (active)
same,AC50,[3],33.5 µM (active)
same,outcome,[4],inactive
same,AC50,[5],8.75 µM (active)
CCCCCCCCCCCCO,outcome,[1],inactive
same,outcome,[14],inactive
same,outcome,[15],inactive
same,outcome,[3],inactive
same,outcome,[4],inactive
same,outcome,[11],inactive
O=C(O)Cn1c(=O)n(Cc2ccc(Br)cc2F)c(=O)c2ccc(Cl)cc21,outcome,[1],inactive
same,outcome,[15],inactive
same,outcome,[12],inactive
same,outcome,[3],inactive
same,outcome,[4],inactive
